Rows were chosen to be rich in hits. Some 4.8% of all compounds tested hit in one or more screens of this group.
HepG2 viability: counter-screen for TGF-b inhibitors: cytotoxicity in HepG2 cells; HepG2 CAGA-GFP viability, ATP luminescence, 18 h; Potency, µM (top dose mostly 46.1 µM), for the others: top-dose activity change, negative = cytotoxicity, usual class: cytotoxic; 410,000 compounds, 0.76% hits; AID 588856; note: potency is the fitted concentration of half-maximal effect
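CellTiter-Glo luminescence gave cytotoxicity after 18 hours at 37 degrees C. The cells were HepG2 CAGA-GFP in 1% FBS DMEM, stimulated with 500 pg/mL TGF-beta after compound addition. %Activity was normalised to no-cell wells (complete cell-killing) and DMSO (no toxicity), and curves were fitted and classified.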
S2 tox: viability counter-screen for ATXN expression inhibitors | S2 cells (HEK-293 line with an ATXN2-luciferase reporter) viability, CellTiter-Fluor protease fluorescence, 24 h | 400,000 compounds, 0.49% hits | Potency, µM (titrated, usually from 56.7 µM), usual class: cytotoxic; note: potency is the fitted concentration of half-maximal effect; nearly all actives have a fitted effect of over 40% in size
DRD3 antagonist: blocks the human D3 dopamine receptor; D3R cells, DiscoveRx beta-arrestin luminescence, antagonist mode; stronger effect = lower value; max response, negative = inhibition, %; 360,000 compounds, 2.5% hits; AID 652054; in the data active = max response below about -50%; inconclusive = no clear call, values can overlap the other calls; note: % is set by controls: 0 for no effect and ±100 for the full control effect
Target sequence (P35462 whole entry, looked up): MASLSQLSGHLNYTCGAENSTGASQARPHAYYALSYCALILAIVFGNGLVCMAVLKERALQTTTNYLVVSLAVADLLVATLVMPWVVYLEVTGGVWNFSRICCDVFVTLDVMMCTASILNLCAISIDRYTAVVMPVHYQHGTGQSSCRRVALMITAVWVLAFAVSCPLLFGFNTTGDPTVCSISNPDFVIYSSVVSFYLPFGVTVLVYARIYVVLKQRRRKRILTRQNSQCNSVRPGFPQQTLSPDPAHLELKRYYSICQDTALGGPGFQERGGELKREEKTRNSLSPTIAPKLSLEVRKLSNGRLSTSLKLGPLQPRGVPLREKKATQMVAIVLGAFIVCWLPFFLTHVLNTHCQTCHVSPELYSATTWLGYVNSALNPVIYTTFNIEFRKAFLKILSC
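Cells plated overnight at 1500 cells/well, then exposed to library compounds with dopamine controls for 90 minutes at 37 degrees C. DiscoveRx reagent added for 30–60 minutes at room temperature; luminescence read, quantitative HTS format.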
ATXN2 expr inh: reduces ATXN2 reporter expression in HEK-293 cells | HEK-293 ATXN2-luciferase reporter, luminescence, 24 h | Potency, µM (series often up to 57 µM), for the others: at the top dose activity change, negative = inhibition, most hits filed as inhibitors | 360,000 compounds, 0.72% hits | AID 1745845; note: potency is the fitted concentration of half-maximal effect; % is set by controls: 0 for no effect and ±100 for the full control effect; nearly all actives have a fitted effect of over 55% in size
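ATXN2-luciferase reporter cells (luciferase flanked by upstream and downstream ATXN2 gene portions) were treated 24 h at 37 °C with compounds at up to 57 uM. SteadyGlo luminescence gave expression; GF-AFC fluorescence gave viability.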
D3 ag: agonists of human D3 dopamine receptor; 410,000 compounds, 0.58% hits; D3R DiscoveRx beta-arrestin cells, luminescence, 90 min; AID 652048; max activation, %; in the data active = max activation above about 30%; note: 0% is about no effect
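Agonist mode: compounds and dopamine controls were applied to plated cells for 90 min at 37 degrees C after an overnight attachment at 1500 cells/well. Luminescent read-out followed 30 - 60 minutes at room temperature with DiscoveRx detection reagent.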
TGFb inhibitor: TGF-b pathway inhibition; 410,000 compounds, 1.2% hits; Potency, µM (titrated, usually from 46.1 µM), without a hit: at the top dose activity, negative = inhibition, actives largely listed as inhibitors; AID 588855; HepG2 CAGA-GFP TGF-b/SMAD3 reporter, GFP fluorescence, 18 h; TGF-beta stimulated, 500 pg/mL final; note: potency is the fitted concentration of half-maximal effect; % is set by controls: 0 for no effect and ±100 for the full control effect; nearly all actives have a fitted effect of over 65% in size
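Using HEPG2 CAGA-GFP reporter cells at 1000 cells/well, we pinned test compounds, stimulated with recombinant TGF-beta (500 pg/mL final) and measured total well GFP after 18 h.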
An asterisk follows results filed as active; i = inactive; u = inconclusive; x = no result shown; [ ] = another dose, or the depositor's remark. Unless noted, calls come from the whole dose curve; as a rule, active = well fitted curve in the direction sought with a large enough effect; inconclusive = small, poorly fitted or top-dose-only effect, or another doubt; inactive = no such curve, though single readings can be large; an effect the other way counts as inactive or inconclusive.

SMILES	HepG2 viability	S2 tox	DRD3 antagonist	ATXN2 expr inh	D3 ag	TGFb inhibitor
COC(=O)CCSc1cc(NCCOC(C)=O)c([N+](=O)[O-])c2nonc12	-75%	i	-12	4%	-3	u
CC(C)N1CCN(c2ccc(OCC3COC(Cn4cncn4)(c4ccc(Cl)cc4Cl)O3)cc2)CC1 (stereo unspecified)	-11%	u	-20	-20%	-14	-18%
O=C(CNC1CCN(Cc2ccccc2)CC1)Nc1ccc(S(=O)(=O)N2CCCCC2)cc1	0%	i	-82*	x	-20	-1%
Fc1ccccc1N1CCN(Cc2cc(-c3ccccc3)on2)CC1	-3%	i	-88*	-10%	-5	0%
O=C(NC(c1ccc(-c2ccccc2)cc1)c1cnccn1)C1CCN(CCOc2ccc(F)cc2)CC1 (stereo unspecified)	18µM*	u	-21	u	-13	13µM*
NCCO	x	i	x	6%[116 µM]	10	x
CC(CC(=O)Nc1ccc2c(c1)c(=O)n(C)n2-c1ccccc1)c1ccccc1 (stereo unspecified)	2%	u	-78*	6%	-18	-1%
Cn1c(N/N=C/c2cc3ccccc3nc2Cl)nc2ccccc21	5.6µM*	i	-9	5%	-2	147%
O=C(N/N=C/c1ccccc1)c1ccco1	-28%	i	23	57%	1	7%
O=S1(=O)CCOCCCN1Cc1ccc(F)cc1	-19%	x	x	x	x	8%
CC(SC(=S)N1CCOCC1)C(=O)O (stereo unspecified)	-20%	i	-28	8%	0	-3%
CCCOc1ccc(C(=O)NCCO)cc1	0%	i	92	2%	2	-2%
CC1(C)CC2C1CCC1(O)CC2(C)CCC1N(O)c1ccc(C(=O)NCCO)cn1 (stereo unspecified)	-39%	u	30	28µM*	40*	-25%
Cc1c(Cl)cccc1NC(=O)CN1CCC(C(O)(c2ccccc2)c2ccccc2)CC1	-13%	i	-62*	u	-64	-21%
Cc1nc2nc(C)n(CCN3CCOCC3)c(=O)c2c(-c2cccc([N+](=O)[O-])c2)c1C(=O)CCCCCCCCCCN1CCC(c2ccccc2)(c2ccccc2)CC1	11µM*	x	-93*	u	-6	7.1µM*
Cc1ccc(NC(=O)CN2C(=O)C(c3ccccc3)=NC2(C)C)cc1C	-9%	x	x	x	6	x
Cc1ccc(NC(=O)Cn2cc(C(=O)C3CCCCC3)c3ccccc32)cc1	-20%	x	x	x	4	x
CC(C)c1ccc(Nc2c(-c3ccc(N(C)C)cc3)nc3cnccn23)cc1	0%	i	x	8%	6	1%
Cn1c2ccccc2c(=O)c2cc(C#Cc3ccccn3)ccc21	0%	i	21	45%	4	18%
CN(C)S(=O)(=O)c1cc(NC(=O)CN2CCN(c3ccccc3)CC2)ccc1Cl	1%	i	9	5%	64*	-13%
COC(=O)c1ccc2c(c1)C(C)(C)C(/C=C/c1ccc(O)cc1)=[N+]2C	3.5µM*	7.9µM*	u	3.2µM*	-51	4µM*
CC(C)C[C@@H](C=O)NC(=O)[C@H](CC(C)C)NC(=O)[C@H](CC(C)C)NC(=O)OCc1ccccc1	x	x	x	1.1µM*	x	x
CCCNC(=O)c1ccccc1N1CCN(CCCCN2C(=O)C3CCCCN3C2=O)CC1 (stereo unspecified)	17%	i	-72*	x	-8	21%
CCCNC(=O)c1ccc2c(c1)N=C(C)c1c(C)ccc(C)c1S2	-22%	u	x	-7%	-2	u
COc1ccccc1NC(=O)CN(C)S(=O)(=O)c1cccc2cccnc12	2%	i	5	x	0	7%
SMILES	HepG2 viability	S2 tox	DRD3 antagonist	ATXN2 expr inh	D3 ag	TGFb inhibitor
Cc1ccccc1N1C(=O)[C@@H]2Cc3ccccc3CN2C1=O	-8%	i	u	-7%	-2	-20%
COc1ccc(N2CCN(CCCn3c(=S)[nH]c4ccccc4c3=O)CC2)cc1	-23%	i	-75*	x	-3	-17%
CC(C)c1ccc(NC(=O)CSc2nc(=O)n(Cc3cccnc3)c3c2CCC3)cc1	-47%	i	x	-39%	-16	11µM*
COc1ccc(OC)c(NC(=O)c2nc(S(=O)(=O)Cc3ccc(F)cc3)ncc2Cl)c1	8.9µM*	x	x	x	-24	6.3µM*
COc1cccc(/C=N/NC(=O)C(=O)Nc2ccccc2OC(F)(F)C(F)F)c1O	-2%	u	11	10µM*	10	-10%
COc1cccc(N2CCN(C(=O)C3CCN(S(=O)(=O)c4cn(C)cn4)CC3)CC2)c1	0%	x	x	x	-11	14%
CCc1cccc(C)c1Nc1c(-c2ccc(F)cc2)nc2sccn12	-35%	x	x	x	9	u
COc1ccccc1CNC(=O)Cn1cc2c(n1)-c1c(oc(C(=O)N3CCOCC3)c1C)CC2	-3%	x	x	x	5	-24%
COc1ccc(/C=C2\SC(=S)N(CCC(=O)N3CCOCC3)C2=O)cc1	1%	0.2µM*	8	98%	6	-2%
CCCCCCN1C[C@H](n2cc(COC(=O)c3ccccc3)nn2)[C@@H](O)C[C@@H]1c1ccc(C)cc1	10µM*	u	28	u	2	u
C(=C\c1ccccc1)/CN1CCN(C(c2ccccc2)c2nnnn2C2CCCC2)CC1 (stereo unspecified)	-8%	u	u	-35%	-11	u
O=C(CO)[C@@H](O)[C@H](O)[C@@H](O)C(=O)O	x	x	x	x	7	x
COC(=O)c1c(NC(NC(=O)CC(C)C)C(Cl)(Cl)Cl)sc2c1CCC2 (stereo unspecified)	-4%	i	-29	-15%	6	u
Cc1cc(OCCOCCN2CCCC2)ccc1C(C)C	-28%	u	-58*	-10%	-10	-3%
CC(=O)c1ccc(S(=O)(=O)N2CCN(CCOc3ccccc3)CC2)cc1	-25%	i	-59*	-14%	11	-25%
Nc1ccccc1C#Cc1ccc([N+](=O)[O-])cc1	-41%	u	u	63%	-12	-10%
Cc1ccnc(NC(=O)c2ccccc2NC(=O)c2ccccc2)c1	-4%	i	10	10%	13	2%

Screening data (PubChem BioAssay)
